# Compound activity deposited in PubChem by National Center for Advancing Translational Sciences (NCATS).
# IP6K1 inh: inhibitors of human IP6K1; AID 1645851; IP6K1 kinase, ADP-Glo luminescence, 2 h; hits give low values; 140,000 tested, 0.81% active; activity change, % (series mostly up to about 58 µM); in the data active = activity change below about -25%
#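 ADP-Glo luminescence measures ADP made by human IP6K1 during a 2 h RT reaction with ATP/IP6 (mix at 1.3 mM/130 uM); top library doses 57.5 and 19.1 uM final.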
# HEK293 tox: HEK 293 cell cytotoxicity; 94,000 tested, 6.6% active; HEK 293 viability, ATP luminescence (CellTiter-Glo), 48-72 h; Potency, µM (titrated, usually from 115 µM), for the others: at the top dose activity change, negative = cytotoxicity, most hits filed as inhibitors; note: potency is the fitted concentration of half-maximal effect; nearly all actives have a fitted effect of over 60% in size
#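 Cells seeded first (HEK 293, 250 cells/well), then compound added by pintool. Incubation ran 48 or 72 hr at 37 degree Celsius. CellTiter-Glo was added and luminescence imaged after 10 min at room temperature.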
# SNCA expr inh: inhibitors of alpha-synuclein (SNCA) gene expression; HEK-293 SNCA-luciferase knock-in, luminescence, 24 h; Potency, µM (doses to about 57.2 µM), without a hit: top-dose activity change, negative = inhibition, usual class: inhibitors; 140,000 tested, 0.17% active; AID 1671194;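 note: potency is the fitted concentration of half-maximal effect; plate controls were DMSO cells for no effect and cell-free wells for full effect; nearly all actives have a fitted effect of over 45% in size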
# SNCA viab count: cell viability loss counter-screen. HEK-293-SNCA-luc viability, GF-AFC fluorescence, 24 h. 150,000 tested, 0.12% active. Potency, µM (series often up to 57.1 µM), for the others: top-dose activity change, negative = cytotoxicity, hits mostly cytotoxic;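 note: potency is the fitted concentration of half-maximal effect; 0% = DMSO-treated cells and -100% = medium-only wells without cells; nearly all actives have a fitted effect of over 30% in size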
#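 HEK-293-SNCA-luc cells (1500/well) plated 24 h, then exposed 24 h to a dilution series; GF-AFC added 30 min at 37C, fluorescence 405/540 nm; normalised to medium-only and DMSO wells, Hill fit.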
# FLuc inh: blocks purified firefly luciferase enzyme activity | P08659 | purified P. pyralis luciferase, luminescence, biochemical | Potency, µM (titrated, usually from 115 µM), usual class: inhibitors | 76,000 tested, 2.5% active | AID 1347043; note: potency is the fitted concentration of half-maximal effect; nearly all actives have a fitted effect of over 65% in size
# Target sequence (P08659 whole entry, looked up): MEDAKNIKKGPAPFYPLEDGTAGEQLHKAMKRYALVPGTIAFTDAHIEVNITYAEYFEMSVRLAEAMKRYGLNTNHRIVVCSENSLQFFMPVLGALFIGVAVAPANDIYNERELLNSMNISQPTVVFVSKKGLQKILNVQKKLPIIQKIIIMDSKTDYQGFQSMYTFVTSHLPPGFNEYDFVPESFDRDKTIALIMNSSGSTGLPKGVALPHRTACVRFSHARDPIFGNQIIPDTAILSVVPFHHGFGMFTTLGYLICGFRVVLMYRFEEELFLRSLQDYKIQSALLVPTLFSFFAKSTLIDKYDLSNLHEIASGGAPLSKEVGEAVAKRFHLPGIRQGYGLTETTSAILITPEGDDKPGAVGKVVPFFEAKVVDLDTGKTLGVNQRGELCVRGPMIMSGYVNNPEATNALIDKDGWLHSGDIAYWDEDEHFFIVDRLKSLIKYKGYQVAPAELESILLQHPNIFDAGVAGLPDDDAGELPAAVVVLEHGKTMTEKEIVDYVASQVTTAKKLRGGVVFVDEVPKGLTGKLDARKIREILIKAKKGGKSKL
#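 FLuc 10nM, D-luciferin 10uM, ATP 10uM, Mg acetate 10mM, Tris acetate pH 7.5, Tween/BSA; cpd qHTS; enzyme added last; CCD luminescence.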
# NIH3T3 tox: kills NIH 3T3 cells. NIH 3T3 viability, CellTiter-Glo ATP luminescence, 48-72 h. 94,000 tested, 4.3% active. Potency, µM (series often up to 96.7 µM), without a hit: at the top dose activity change, negative = cytotoxicity, actives largely listed as inhibitors; note: potency is the fitted concentration of half-maximal effect; nearly all actives have a fitted effect of over 55% in size
#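 Viability of NIH 3T3 cells after 48 or 72 hr compound treatment at 37 °C was assessed by CellTiter-Glo, with luminescence imaged following a 10 min room-temperature step.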
# Starred values were filed as active, the others as inactive; i = inactive; ? = inconclusive; / = no result shown; ! = a repeat was not active; [ ] = another dose, or the depositor's remark. Shown are actives, neighbours in structure and some others; about 7.3% of the full set was active somewhere. Unless noted, calls come from the whole dose curve; as a rule, active = well fitted curve in the direction sought with a large enough effect; inconclusive = small, poorly fitted or top-dose-only effect, or another doubt; inactive = no such curve, though single readings can be large; an effect the other way counts as inactive or inconclusive. Unless noted, % is set by controls: 0 for no effect and ±100 for the full control effect.
SMILES,IP6K1 inh,HEK293 tox,SNCA expr inh,SNCA viab count,FLuc inh,NIH3T3 tox
C=CCOc1c(OC)ccc2c1CN(CC)C(=O)CCN2CC(O)COc1ccc(OC)cc1 (centres undefined),8.2,39.8µM*,/,/,/,?
COc1ccc(-n2cc(CN3CCCN(C)CC3)c(-c3cccc(F)c3)n2)cc1,5.1,?,10.2%,-15.2%,i,44.7µM*
c1ccc2cc(-c3noc([C@@H]4Cc5nc[nH]c5CN4CC4CCCCC4)n3)ccc2c1,11.4,70.8µM*,39.6%[87.6 µM],-11.7%[87.6 µM],?,50.1µM*
C#CCNC(=O)C1CCN(c2nccc(Nc3ccc(C)cc3)n2)CC1,-8.1,50.1µM*,55.6%[87.6 µM],-12.8%[12.5 µM],/,?
CCn1ccc(C(=O)N2CCN(c3cc(-c4ccc(Cl)cc4)[nH]n3)CC2)n1,-1.8,?,-15.7%,-4.3%,i,?
O=[S+]([O-])(NC1CCN(Cc2ccc(-c3ccsc3)cc2)C1)c1cccs1 (centres undefined),-13.4,39.8µM*,?,-13.1%,/,35.5µM*
N#Cc1ccc(-c2nc(C(=O)NC3CCCCC3)no2)cc1,-9.2,-19.0%,36.6%,8.7%,i,1.7%
Cc1ccc(C(=O)N2CCC(c3n[nH]c(=O)n3Cc3ccc(F)cc3)CC2)c(C)c1,3.4,-7.2%,?,-9.6%,i,-16.8%
COCC(=O)N1CCC2(CC1)CC(Cc1nc(-c3cccnc3)no1)CCO2 (centres undefined),5.8,-1.2%,-14.1%,2.4%,i,-6.2%
C[C@H]1CCCN1C(=O)c1nnc(COc2cccc(C(F)(F)F)c2)n1-c1ccccc1,-6.8,?,4.7%[87.6 µM],-14.9%[87.6 µM],i,?
Cn1cc(-c2cnc3[nH]cc(CC(=O)Nc4ccc(N5CCOCC5)cc4)c3c2)cn1,-17.7,?,0.7%[87.6 µM],6.5%[87.6 µM],i,-0.9%[138 µM]
Cc1cccc(CN2CCNc3cnc(Oc4ccccc4)cc3C2)c1,-13.2,89.1µM*,-0.8%[87.6 µM],-4.8%[87.6 µM],i,-27.6%[138 µM]
Clc1ccccc1C1(c2ccnc(NCCc3cccnc3)n2)CCNCC1,12.8,?,1.6%,-24.8%,i,?
CCS(=O)(=O)NCC1(COc2cccc(C)n2)C[C@@H](O)[C@@H](O)C1 (some centres undefined),3.5,i,-7.4%[87.6 µM],-5.9%[87.6 µM],i,-0.6%[174 µM]
Cc1cc(-c2cc3c(cn2)CN(CC2CCOC2)CCN3)ccn1 (centres undefined),-2.2,-30.4%[172 µM],109.9%[87.6 µM],7.5%[87.6 µM],?,?
CN(C)c1ccc(-c2nccc(NCc3ccccc3)n2)cc1,/,/,-8.3%,-10.4%,/,/
COC(=O)[C@@H]1Cc2c([nH]c3ccccc23)[C@H]2C[C@@H](N3CCCCC3)C[C@@H](c3ccccc3F)N21,7.4,22.4µM*,-6.9%,-11.3%,i,?
CCOc1ccc(C(=O)N2CCC(Cc3nc(-c4ccc(F)cc4)no3)CC2)cc1OCC,-7.4,?,?,-19.5%,i,39.8µM*
COc1ccccc1Nc1ccnc(N2CCCC(C(=O)NCc3cccc(F)c3)C2)n1 (centres undefined),-1.1,11.2µM*,1.4%,-13.4%[12.5 µM],/,12.6µM*
CC(=O)NC1(C)CN(Cc2ccc(-c3cccc(F)c3)s2)C1,2.3,?,158.0%[87.6 µM],-4.4%[87.6 µM],?,?
N#Cc1cccc(CN2CCCC(c3nc4ccc(F)cc4c(=O)[nH]3)C2)c1 (centres undefined),5.9,44.7µM*!,?,?,i,?
Cc1cnc(C(=O)N2CC(Oc3ccc(-c4nc(-c5ccccc5)no4)cc3)C2)cn1,-2.0,-23.1%,24.9%,4.8%,i,-21.3%
Clc1ccc(Cn2ccnc2-c2cc3n(n2)CCCNC3)cc1Cl,2.3,?,?,-28.0%,i,25.1µM*
O=c1[nH]c(C2CCN(Cc3cccc(-c4cccs4)c3)CC2)nc2ccc(F)cc12,6.3,22.4µM*!,1.2%,0.1%,i,28.2µM*
O=C(OCc1ccccc1)N1CCOCC12CCN(Cc1ccccc1)CC2,3.0,25.1µM*,?,?,i,?
SMILES,IP6K1 inh,HEK293 tox,SNCA expr inh,SNCA viab count,FLuc inh,NIH3T3 tox
O=C(Nc1cccc(F)c1)N1Cc2[nH]cnc2C[C@H]1c1nc(-c2ccccc2)no1,-0.8,70.8µM*,78.8%[87.6 µM],-26.3%[87.6 µM],i,?
Cc1ccc(NC(=O)N2CCC(CCNC(=O)CCCc3ccccc3)CC2)cc1F,-6.3,-5.8%,70.3%,12.9%,?,i
O=C(Cc1cccc(Cl)c1)N1CCC2(CC1)CC(c1cccc(C(F)(F)F)c1)=NO2,11.2,28.2µM*,/,/,/,?
CC1=C[C@@H](CO)[C@H](C(C)C)C[C@H]1Cc1nnc(-c2ccc(N(C)C)cc2)o1,22.3,?,-3.1%[87.6 µM],-23.4%[87.6 µM],?,89.1µM*
CC1(C)[C@H](Cc2cc(COc3ccccc3)on2)C[C@@H]1NC(=O)Nc1ccccc1,-5.6,?,-23.5%[87.6 µM],?,i,?
O=C(Nc1cccc(C(F)(F)F)c1)N[C@H]1CO[C@H]2[C@@H]1OC[C@@H]2Nc1nccc(C2CCCC2)n1,-4.5,?,-3.5%,-3.9%,i,79.4µM*
COCCN1C(=O)c2cccn2CC1CNC(=O)c1ccoc1 (centres undefined),-5.8,1.4%,2.3%,-3.9%,i,-2.1%
Cc1cccc(C)c1OCc1cc(=O)n2c(-c3ccccc3)csc2n1,-11.1,/,-4.5%,6.2%,/,/
Cc1nn(-c2ccccc2)c2c1C(C)N(C1CCCN([S+](C)(=O)[O-])C1)C2=O (centres undefined),-3.5,-3.1%,/,/,/,?
Cc1ccc(C(=O)NC2CCCN(Cc3ccc(-c4cc(C)cc(C)c4)cc3)C2)cc1 (centres undefined),28.0,-19.4%,-12.8%,2.7%[12.5 µM],/,-18.2%
O=C(N[C@H]1CCN2C(=O)c3cc(-c4ccccc4F)ccc3NC(=O)[C@@H]2C1)c1ccc(F)c(Cl)c1,-2.9,10µM*,?,?,i,10µM*
CN(c1ccccc1)c1ccc2nnc(-c3cc(C(=O)Nc4ccccn4)ccn3)n2n1,-13.2,56.2µM*,-8.3%[87.6 µM],-19.0%[87.6 µM],i,?
COc1ccc(CN2CCNc3cc(-c4ccnc(C)c4)ncc3C2)cc1,-8.4,89.1µM*,95.0%[87.6 µM],-5.5%[87.6 µM],?,?
COc1cccc(C(=O)N2CCC3(CC2)N=C(c2ccc(Br)cc2)NO3)c1,13.2,?,?,8.2%,i,?
COC(=O)C1=C(C)N=C2SC=C(CC(=O)NCC3CCCO3)N2C1c1ccccc1F (centres undefined),23.8,-27.3%,2.9%,-6.2%,i,-21.3%
CNS(=O)(=O)c1ccccc1Nc1nc(Nc2ccc(N3CCN(C)CC3)cc2OC)ncc1Cl,-5.0,/,/,-32.4%,/,/
Oc1ccc(-c2nc(C3CC3)nc3c2CCN(CC2CCCCC2)CC3)cc1,6.7,?,15.2%,-11.9%,i,?
